An excerpt weighted towards active compounds, which were near 1.2% of everything screened.
Sa ugtP lethal – growth inhibition of S. aureus ugtP deletion strain; growth inhibition, % (no concentration beside the values); 330,000 compounds, 0.54% hits; S. aureus RN4220 ugtP deletion, OD600 growth, 16 h; in the data active means growth inhibition above about 68%;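 further: plate controls were untreated wells for no effect and antibiotic for full effect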
Mtb bLac sens – beta-lactam sensitization of Mtb H37Rv; 330,000 compounds, 0.27% hits; inhibition, % at 25 µM; M. tuberculosis H37Rv growth with meropenem, percent inhibition; call rule not given here;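 further: growth measured after seven days incubation then overnight dye step; 0% = bacteria only wells and 100% = bacteria with antibiotic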
PfHsp40 rescue – compounds rescuing yeast from Plasmodium falciparum HSP40 toxicity; S. cerevisiae expressing PfHsp40, growth rescue, ATP luminescence; growth rescue, % at 12.5 µM; 340,000 compounds, 0.68% hits; AID 504582; in the data active means growth rescue above about 28%, passing the limit was not always enough; inconclusive means no clear call, values can overlap the other calls;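 further: yeast W303a lacking pdr1 and pdr3 grown in galactose medium; growth measured after three days at 30 °C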
RN4220 kill – S. aureus RN4220 growth inhibition; OD600, 16 h; inhibition, % (no concentration beside the values); 330,000 compounds, 0.33% hits; AID 1259311; in the data active means inhibition above about 85%;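 further: plate controls were untreated cells for no effect and reference antibiotic for full effect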
Vc quorum ag – inducers of Vibrio cholerae quorum light production without autoinducers | V. cholerae BH1578 lux reporter, luminescence, 6 h | activation, % at 18.7 µM | 350,000 compounds, 0.16% hits; in the data active means activation mostly above about 9.7%, no sharp cut-off; inconclusive means no clear call, values can overlap the other calls; inactive means mostly below about 3.7%
* marks the source's active call; other numbers are inactive results; i = inactive; ? = inconclusive; . = no result given.

SMILES	Sa ugtP lethal	Mtb bLac sens	PfHsp40 rescue	RN4220 kill	Vc quorum ag
COc1ccc(-c2cc(C(F)(F)F)nc(N3CCCCCC3)n2)cc1	95.1*	4.2	-0.8	-4.3	-1.7
CCN1C(=NCc2ccco2)NC(c2cccc(F)c2)C(C(=O)OC)=C1C (stereo unspecified)	-6.5	.	.	-3.9	.
COC1CCC(OC2CC(C3(C)CCC4(CC(O)C(C)C(C(C)/C=C(\C)C(=O)C(C)CC(C)C(=O)O)O4)O3)OC3(OC(C4OC(O)(CO)C(C)CC4C)CC3C)C2C)OC1C (stereo unspecified)	.	.	219.6*	.	-5.6
Cc1cccc(C)c1NC(=O)CSc1nnc(NC(=O)CN2CCOCC2)s1	11.4	-4.0	63.9*	5.6	i
CC(C)CC(=O)NC(=S)Nc1ccc(S(=O)(=O)NC(C)(C)C)cc1	86.7*	7.7	1.0	3.3	-0.2
Cc1ccc2c(c1)S/C(=C/c1ccc[n+](CCO)c1)N2C	5.2	-2.0	-2.0	5.2	-0.3
Cc1c(C(c2ccc(O)cc2)c2c(O)c3ccccc3oc2=O)c(=O)n(-c2ccccc2)n1C (stereo unspecified)	47.8	-1.0	1.4	2.5	-0.1
COC(=O)C1=C(c2cc3ccccc3o2)CC2CCC1N2C(=O)NCc1ccc(C(F)(F)F)cc1 (stereo unspecified)	16.2	.	.	-0.2	.
C=CCC1C=CC(ON=CC(NS(=O)(=O)c2ccc(C)cc2)C(C)C=CCC(=O)OC)C(CO)O1 (stereo unspecified)	0.1	.	.	4.2	.
COc1ccc(-c2sc3ccc(OC)cc3c2-c2ccc(O)cc2)cc1	100.1*	7.3	0.0	76.0	i
COC(=O)C=Cc1ccc2c(c1)S(=O)(=O)N(Cc1ccc(OC)cc1)C2CC(=O)OC (stereo unspecified)	2.2	.	.	7.9	.
CCN1C(=O)C2C(c3ccc(C)cc3)N3C(=O)N(c4cccc(F)c4)C(=O)[C@@]3(C)C2C1=O (stereo partly specified)	3.2	.	.	7.5	.
O=[N+]([O-])c1cc2c(c([N+](=O)[O-])c1)Nc1ccccc1O2	.	.	.	.	i
N#Cc1ccc(-c2nc3ccc(Br)cc3c(=O)n2O)cc1	10.9	82.8	6.8	24.6	i
C#CCOCCOCCOCCNc1nc(N2CCN(C(=O)CCCCCCCCCCNC(=O)[C@H](CO)n3cc(CCCSC)nn3)CC2)nc(N2CCN(C(=O)CCCCCCCCCCNC(=O)[C@H](CCCCN)n3cc(CCO)nn3)CC2)n1	.	6.1	-2.0	.	-1.0
COc1ccc(NS(=O)(=O)c2cccc(C(=O)NN=Cc3ccccn3)c2)cc1	-0.4	.	.	-2.6	.
COC(=O)c1ccccc1NC=C1CCc2c(c(C)nn2-c2ccccn2)C1=O	12.5	.	.	25.5	.
O=C1NC(Cc2ccccc2)C(=O)N1Cc1ccccc1 (stereo unspecified)	7.2	.	-0.8	5.8	-1.7
O=C(CC1N=C2c3ccccc3N=C(SCc3ccc(F)cc3)N2C1=O)NCc1ccco1 (stereo unspecified)	22.3	-3.0	1.4	-1.7	16.7*
O=C(CC(=O)N/N=C\c1c(Cl)cccc1Cl)NCc1ccccc1	.	-1.8	1.8	.	5.6*
COc1ccc(C2C3C(=O)N(C(C)(C)C)C(=O)C3[C@]3(Cc4ccccc4)C(=O)N(c4cccc(Br)c4)C(=O)N23)cc1 (stereo partly specified)	-25.8	.	.	5.7	.
Cc1nnc(SCc2nc3sc4c(c3c(=O)[nH]2)CCCC4)n(N)c1=O	2.5	-1.3	.	2.9	.
Cc1[nH]c2ccccc2c1N=Nc1ccccc1F	14.2	18.6	170.2*	-16.4	i
C=CCC[C@@H](Cc1ccc(F)cc1)C(=O)OC[C@@H]1CCCN1C(=O)[C@@H](CC=C)CC(=O)N[C@@H](CO)Cc1ccccc1	.	11.3	40.8*	.	-0.4
CN(N=Cc1cc(Cl)cc(Cl)c1O)C(=S)NC(C)(C)C	99.7*	.	.	100.5*	.
SMILES	Sa ugtP lethal	Mtb bLac sens	PfHsp40 rescue	RN4220 kill	Vc quorum ag
COc1ccc2sc(-c3ccc(N(C)C)cc3)c(C#Cc3cncn3C)c2c1	82.1*	99.6	?	77.9	-0.3
COc1cc(C=NNC(=O)c2ccncc2)cc2c1OCO2	8.6	.	.	-3.5	.
O=C(Nc1ncccc1O)c1cccc(S(=O)(=O)N2CCc3ccccc32)c1	-10.4	9.6	65.7*	-13.0	-1.3
COC(=O)C1=C(C(=O)OC)C2N(C)c3ccccc3[C@@]23CC(C(=O)OC)N(C(=O)C2CCC2)C3=N1 (stereo partly specified)	-1.5	.	.	-1.6	.
CCOC(=O)c1ccc(-c2c(-c3ccccc3OC)oc3ccccc23)cc1F	92.4*	7.8	0.5	-5.5	i
COc1ccc(/C=C2/C(=O)N=C(N)N2C)cc1OC	.	-4.5	3.6	.	16.7*
COC(=O)C1=C(c2ccc(-c3ccccc3)c(F)c2)CC2CCC1N2C(=O)N1CCCC1 (stereo unspecified)	9.9	.	.	7.0	.
CCN1/C(=C/c2ccc3cc(C)cc(C)c3[n+]2CC)Sc2cc(C)ccc21	99.6*	.	-6.2	99.6*	i

From PubChem
